Source: PubChem BioAssay
Rows were chosen to be rich in hits. Some 10% of all compounds tested hit in one or more screens of this group.
BAZ2B inh – inhibitors of human BAZ2B bromodomain | Q9UIF8 | AlphaScreen BAZ2B-H3K14Ac peptide displacement | Potency, µM (top dose mostly 114 µM), most hits filed as inhibitors | 4.4% of 360,000 active | AID 504333; further: nearly all actives have a fitted effect of over 60% in size
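BAZ2B 50 nM plus b-H3(5-23)K14Ac 50 nM, PBS pH 7.4/0.01% Tween-20, 30 min RT; compound added (max 110 uM), 30 min RT; streptavidin donor/Ni-chelate acceptor beads 10 ug/mL final, 20 min dark; AlphaScreen read.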
GLS inh – inhibitors of human glutaminase (GLS); 0.21% of 410,000 active; O94925; Potency, µM (doses to about 45.5 µM), hits mostly inhibitors; GLS enzymatic activity, qHTS titration
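Human kidney-isoform GLS in 45 mM KH2PO4 pH 8.2, 0.02% Tween-20, with compound, started with 1mM L-Glutamine (added stock). Glutamate oxidase/HRP/Amplex red coupled fluorescence read at start and after 30 min at RT.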
HP1b binding inh – HP1-beta chromodomain-methylated histone interaction inhibition; P83916; 0.56% of 390,000 active; Potency, µM (highest dose often 114 µM), usual class: inhibitors; AlphaScreen HP1-beta / biotin-H3K9me3 peptide binding; AID 540317; further: nearly all actives have a fitted effect of over 70% in size
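Compound inhibition of the preformed complex between 50 nM HP1-beta and 50 nM biotinylated H3K9me3 peptide was read by AlphaScreen. Buffer was PBS pH 7.4 with 0.01% Tween-20. Incubations ran 30 min at room temperature, with 10 ug/mL donor/acceptor beads.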
JMJD2A Tudor – JMJD2A Tudor domain (human) inhibition | O75164 | AlphaScreen JMJD2A-Tudor / H3K4me3 peptide binding | Potency, µM (series often up to 114 µM), hits mostly inhibitors | 4.4% of 390,000 active | AID 504339; further: nearly all actives have a fitted effect of over 50% in size
G9a block – blocks human histone lysine methyltransferase G9a; Q96KQ7; G9a H3K9 monomethylation, AlphaScreen, 2 h; Potency, µM (series often up to 102 µM), hits mostly inhibitors; 8.8% of 350,000 active; AID 504332; further: nearly all actives have a fitted effect of over 75% in size
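AlphaScreen read-out: biotin-H3K9 peptide (500 nM) methylation by 20 nM enzyme with 20 uM SAM, 2 h at room temperature after 15 min compound preincubation; anti-monomethyl H3K9 antibody plus donor/acceptor beads, 10 min dark.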
Of the large screens only hits and unclear results are named; the others gave an inactive call; ! = a repeat was not active. The call rests on the fitted dose curve; in most records, active means well fitted curve in the direction sought with a large enough effect; inconclusive means small, poorly fitted or top-dose-only effect, or another doubt; inactive means no such curve, though single readings can be large; an effect the other way counts as inactive or inconclusive.

CC1CCCCN1c1nnc(N)s1 (stereo unspecified)	none
CC(C)N1C/C(=C/c2cccnc2)C(=O)/C(=C/c2cccnc2)C1	none
Cc1cccc(-c2n[nH]c(=S)n2/N=C/C=C/c2ccco2)c1	BAZ2B inh inconclusive, HP1b binding inh inconclusive, JMJD2A Tudor 20µM, G9a block 1.6µM
CCn1c(C(=O)N2CCC(C(=O)N3CCN(c4cccc(C)c4C)CC3)CC2)cc2sccc21	BAZ2B inh 22µM, JMJD2A Tudor inconclusive, G9a block inconclusive
O=S(=O)(c1cccc(C(F)(F)F)c1)n1c(/C=C/c2ccccc2)nc2ccccc21	none
CCCN1CCN(c2ncnc3sc(C(=O)Nc4ccc(N(CC)CC)cc4C)c(C)c23)CC1	BAZ2B inh 28.2µM, HP1b binding inh inconclusive, JMJD2A Tudor 50.1µM, G9a block 14.1µM
CCCCCc1nnc(NC(=O)Cn2cnc3ccccc3c2=O)s1	none
COc1ccccc1N1CCN(CCCNc2cc(=O)n(C)c(=O)n2C)CC1	G9a block 22µM! (no result: HP1b binding inh, JMJD2A Tudor)
Cc1nonc1CN(C)C(=O)CC1C(=O)NCCN1Cc1c(F)cccc1Cl (stereo unspecified)	none
O=C(Nc1nc(-c2ccccn2)cs1)c1ncc(Cl)c(Cl)c1Cl	none (no result: G9a block)
Cc1ccc(N/N=C/c2c(O)cc(C)oc2=O)cc1	BAZ2B inh inconclusive, G9a block inconclusive
O=C(O)c1cccc(-n2c(-c3cnccn3)n[nH]c2=S)c1	BAZ2B inh inconclusive, G9a block 10µM
COc1cccc(CN(C(=O)c2oc3cc(C)ccc3c2C)C2CCS(=O)(=O)C2)c1 (stereo unspecified)	none
O=C1c2ccccc2C(=O)N1c1ccc(Cl)cc1	none (no result: GLS inh, HP1b binding inh)
O=C(Nc1nnc(SCc2cccnc2)s1)C1CC(=O)N(c2ccccc2)C1 (stereo unspecified)	G9a block inconclusive
CCC(C(=O)Nc1ccc(C(=O)OC)cc1)n1nc(-c2ccc(C)cc2)c2c(c1=O)CCCC2 (stereo unspecified)	none
C[C@@H](C(=O)NCCc1c[nH]c2ccccc12)[C@@H]1C[C@@]1(C)[C@@H](NC(=O)OCc1ccccc1)c1ccccc1	JMJD2A Tudor inconclusive, G9a block 45µM
CC1(C)CN=C(c2ccccc2)NC1	none (no result: BAZ2B inh, G9a block)
Cc1ccc(S(=O)(=O)N2CCC(C(=O)OCC(=O)N(CCC#N)c3ccc(F)cc3)CC2)cc1C	none
O=C(N/N=C/c1cccs1)c1cccnc1	none
COc1ncc2nc(-c3cccs3)c(=O)n(CCc3ccccc3)c2n1	none (no result: BAZ2B inh, GLS inh, HP1b binding inh, JMJD2A Tudor)
CNC(=O)CSc1nc2cc(S(=O)(=O)Nc3ccc(OC)cc3)ccc2o1	none (no result: BAZ2B inh, G9a block)
N#Cc1c(NC(=S)NC(=O)c2ccccc2)sc2c1CCN(CCc1ccccc1)C2	G9a block 39.8µM (no result: GLS inh, HP1b binding inh, JMJD2A Tudor)
Cc1ccc(S(=O)(=O)N(C)C[C@@H]2OCc3cnnn3CCCC(=O)N([C@@H](C)CO)C[C@H]2C)cc1	none (no result: BAZ2B inh, HP1b binding inh, JMJD2A Tudor, G9a block)
CC(=O)c1ccc(Nc2nc3ccccc3nc2NS(=O)(=O)c2cccs2)cc1	none
C(=N\NC1=NCCN1)/c1ccncc1	BAZ2B inh inconclusive, JMJD2A Tudor inconclusive, G9a block 40µM
CCOC(=O)c1[nH]c2ccc(Br)cc2c1NC(=O)CCN1CCC(C(=O)OCC)CC1	G9a block 50µM
COc1cccc(C(=O)OCCNC(=O)c2cccnc2)c1	G9a block 50.1µM
CCC(OC(=O)CN1C(=O)C(=O)c2ccccc21)C(=O)Nc1ccccc1OC (stereo unspecified)	none
Cc1nn(CC(=O)Nc2cccc(C(F)(F)F)c2)c(=O)c2nn(-c3ccccc3)c(C)c12	G9a block inconclusive
O=c1cc(CN2CCN(Cc3ccccc3)CC2)c2cc3c(cc2o1)CCC3	G9a block inconclusive
CC(=O)NC1C(=O)SC1(C)C (stereo unspecified)	G9a block 28.2µM (no result: GLS inh, HP1b binding inh, JMJD2A Tudor)
O=c1ccc2ccc(O)c(O)c2o1	G9a block 0.844µM (no result: BAZ2B inh, GLS inh, HP1b binding inh, JMJD2A Tudor)
O=c1nc2s/c(=C\c3ccc(-c4ccccc4[N+](=O)[O-])o3)c(=O)n2nc1-c1ccccc1	BAZ2B inh 10µM, G9a block inconclusive
CC(=O)Nc1cccc(N=NN2CCOCC2)c1	none (no result: G9a block)
CSc1ccc(/C=N/N2CCN(Cc3ccccc3)CC2)cc1	BAZ2B inh 13µM, HP1b binding inh 45µM, JMJD2A Tudor 45µM (no result: G9a block)
CC1(C)CC(=O)C2=C(C1)O[C@@]1(CCCCN3C(=O)c4ccccc4C3=O)Cc3ccccc3C2O1	none (no result: GLS inh, HP1b binding inh, JMJD2A Tudor, G9a block)
CCCOc1cccc(C2C(C(=O)c3cccs3)=C(O)C(=O)N2CCN2CCOCC2)c1 (stereo unspecified)	BAZ2B inh inconclusive, G9a block 79.4µM
Fc1cccc(-c2n[nH]c(=S)n2-c2ccccc2)c1	JMJD2A Tudor 7.9µM
